# Inconclusive results are not listed. The source made the active and inactive calls. Calls come from the whole dose curve; as a rule, active = well fitted inhibition curve with a large enough effect; inconclusive = small, poorly fitted or top-dose-only effect; inactive = no such curve, though single readings can be large or run the other way.
# Assay: Orthogonal mCherry assay for qRT-PCR qHTS of selected Zika virus inhibitors
# Source text: Description: Assay Submitters (PI): Avindra Nath, Ph.D., National Institute of Neurological Disorders and Stroke (NINDS), Bethesda, MD Radhakrishnan Padmanabhan, Ph.D., Georgetown University (GU), Washington D.C. Zika Virus causes congenital defects, including microcephaly and is associated with Guillain-Barre syndrome, eningoencephalitis and myelitis in infected adult. […] Using a target-based approach, we hope to establish a screening paradigm to uncover novel, cell-active NS2B-NS3 protease (Zika Virus) specific inhibitors from NCATS' collection of small molecules using qHTS. […] Four assay panel was created to identify potential Zika Virus inhibitors. Namely, (1) GU unlinked NS2B-NS3 AMC tagged protease qHTS, (2) GU unlinked NS2B-NS3 Rhodamine tagged protease qHTS, (3) NINDS linked NS2B-NS3 AMC tagged protease qHTS, (4) NINDS linked NS2B-NS3 Rhodamine tagged protease qHTS. Inhibitors of the Zika virus primary screens are confirmed using qRT-PCR secondary assays, mCherry orthogonal assay, and Vero cells viability counterscreen. Early Translation Branch (ETB) National Center for Advancing Translational Sciences (NCATS), Rockville, MD National Institute of Health (NIH), Bethesda, Maryland
# 384 well ZIKV-mCherry Assay: We have developed a new orthogonal imaging assay in 384-well plate format, which uses recombinant virus ZIKV-mCherry in Vero cells. Briefly, 30 microL of Vero cells derived from a green monkey cell line, were dispensed by Multidrop Dispenser into a clear solid bottom black 384 well plate (ultracarrier, Perkin Elmer LifeSciences) at a concentration of 5,000 cells per well. […] The TIFFs were quantitated using the canned Multi Target Analysis protocol (GE Investigator Workstation software v3.7.2). […] A recombinant Zika viral infection was monitored in the Cy5 channel (cells) using a 2 microm collar dilation from the nuclear bitmap. mCherry objects with an average nuclear RFU intensity above 450 (3 stdev above mean negative control wells) were considered "mcherry positive" and data was analyzed by percent infection rate.
row,Compound,Potency
1,O=C1OC(c2ccc(O)c(S(=O)(=O)O)c2)(c2ccc(O)c(S(=O)(=O)O)c2)c2c(Br)c(Br)c(Br)c(Br)c21,inactive
2,CC(=O)c1c(O)c(C)c(O)c(Cc2c(O)c3c(c(C(=O)/C=C/c4ccccc4)c2O)OC(C)(C)C=C3)c1O,11.2 µM (active)
3,CC(C)=CCC[C@]1(C)C=Cc2c(O)c3c(c(CC=C(C)C)c2O1)O[C@]12C(=C[C@@H]4CC1C(C)(C)O[C@@]2(C/C=C(/C)C(=O)O)C4=O)C3=O,3.55 µM (active)

# Source: PubChem BioAssay AID1347171 (National Center for Advancing Translational Sciences (NCATS), 2019)
